# Source: PubChem BioAssay
# Test system: Human papillomavirus type 1a protein E7 (residues 44-93)
# Experiment: small molecules binding HPV E7 44-93 – biochemical, small-molecule microarray, residues 44-93, 635 nm fluorescence, primary screen (AID 1108);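 also: E7 fragment applied at 1 µg/mL in TBST for 1 h at 4 C; score combines spot fluorescence with its signal to noise ratio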
# Settings: fluorescence 635 nm, higher = more signal
row,SMILES,composite z-score
1,CO[C@H]1O[C@H](CO)[C@@H](OC(=O)Nc2ccc(C(F)(F)F)cc2)[C@H](OC(=O)Nc2ccccc2-c2ccccc2)[C@@H]1OC(=O)Nc1ccccc1-c1ccccc1,1.3
2,COCCOC(=O)N1C(=O)[C@@]2(c3cc(C#CCC(C(=O)OC)C(=O)OC)ccc31)[C@H](C(N)=O)[C@H]1C(=O)O[C@H](c3ccccc3)[C@H](c3ccccc3)N1[C@@H]2c1ccc(OCCO)cc1,1.43
3,CCCCNC(=O)c1ccc(C#C[Si](C)(C)C)c(OC(C)=O)c1,0.315
4,COCCOC(=O)N1C(=O)[C@@]2(c3cc(C#Cc4ccc(OC)cc4)ccc31)[C@H](C(=O)Nc1nc3ccccc3s1)[C@H]1C(=O)O[C@H](c3ccccc3)[C@H](c3ccccc3)N1[C@@H]2c1ccccc1OCCO,0.773
5,COC(=O)[C@@]1(Cc2ccc(F)cc2)[C@H]2c3cc(C(=O)N4CCCC4)n(CCO)c3C[C@H]2CN1C(=O)c1ccccc1,0.0213
6,CCC[C@@H]1C=C(C(=O)OCC)[C@H](c2ccccc2)N1S(=O)(=O)c1ccc(C)cc1,1.04
7,COCCOC(=O)N1C(=O)[C@@]2(c3ccccc31)[C@H](C(N)=O)[C@H]1C(=O)O[C@H](c3ccccc3)[C@H](c3ccccc3)N1[C@@H]2c1ccc(OCCO)cc1,1.45

# Test system: not listed separately
# Experiment: hepatitis C replication reporter changes, two-sided – Huh7 cells, luciferase reporter, HCV replication inhibitor project, primary screen (AID 1109);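 also: huh7 hepatoma cells harbouring a luciferase neomycin HCV replicon reporter; luciferase luminescence as measure of HCV replicon replication; test concentration not given here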
# Settings: Huh7 HCV replicon luciferase reporter, 48 h; higher = more signal
row,SMILES,z-score
1,CC(C)(C)OC(=O)CC[C@]1(C(=O)N2CCOCC2)N=C(c2ccc(OCCCO)cc2)O[C@H]1c1ccccc1CN=[N+]=[N-],-0.229
2,CC(c1ccccc1)C(O)C1C=CC2C(=O)N(c3ccccc3)C(=O)C2N1Nc1ccc(C#N)cc1 (configuration not stated),-0.354
3,COc1ccc(CCNC(=O)[C@@]2(Sc3ccc(C)cc3)CC(=O)N(Cc3cc(C(F)(F)F)cc(C(F)(F)F)c3)[C@@H]2c2ccc(CO)cc2)cc1,-0.146
4,CCOC(=O)C[C@H]1[C@H](OC(=O)c2cc3ccccc3oc2=O)[C@@H](NC(=O)C2CCCCC2)c2cc(OCCCO)ccc2N1C(=O)Cc1ccc(OC)cc1,-0.938
5,CC1CC/C=C\[C@H]2OC34C=CCN(CCN5CCOCC5)C(=O)[C@H]3N(CCCCCCO)C(=O)[C@@H]4C2C(=O)O1 (some centres not stated),-0.709
6,CCOC(=O)C1=CC[C@@H](c2ccc(F)cc2)N(S(=O)(=O)c2ccc(C)cc2)[C@H]1c1ccc([N+](=O)[O-])cc1,-1.05
7,COC(=O)[C@@]1(Cc2ccc(OC)cc2)[C@@H]2[C@@H](CC(=O)[C@H]2CC(=O)C(=O)N2CCCC2)CN1C(=O)c1ccccc1,-1.83
8,C=CCNC(=O)[C@H]1[C@@H]2C(=O)O[C@@H](c3ccccc3)[C@@H](c3ccccc3)N2[C@@H](c2ccc(O)cc2)[C@]12C(=O)Nc1ccc(C#CC3=CCCCC3)cc12,-1.83
9,COC(=O)Cn1c(C(=O)N(C)C)cc2c1C[C@H]1CN(C(=O)c3ccccc3)[C@@](Cc3ccc(OC)cc3)(C(=O)OC)[C@@H]21,-1.69
10,O=C1O[C@@H](c2ccccc2)[C@@H](c2ccccc2)N2[C@@H](c3ccc(O)cc3)[C@]3(C(=O)Nc4ccc(C#CC5=CCCCC5)cc43)[C@@H](C(=O)N3CCCCCCC3)[C@H]12,-1.46
11,CC(C)C[C@H]1NC(=O)[C@@]23C(=O)N[C@@H](Cc4ccccc4)C2[C@H](C)[C@@]2(C)O[C@H]2C3/C=C/C/C=C\CNC(=O)[C@@H]2CCCN2C1=O (some centres not stated),-0.0034
12,C#CCN(C/C=C/c1ccccc1)[C@H](CO[Si](C)(C)C(C)(C)C)c1ccccc1,-2.36
13,COC(=O)C1(CC(C)C)C=C2C(=C(C(C)C)C(=O)C2C)CN1 (configuration not stated),-0.193
14,CC=CC(O)C1C=CC2C(=O)N(C)C(=O)C2N1NC(=O)OC(C)(C)C (configuration not stated),0.381
15,COc1cc2c(cc1O)C(C1CC1)N(Cc1ccc([N+](=O)[O-])o1)CC2 (configuration not stated),-0.498
16,CC(C)C[C@H]1NC(=O)[C@@H](C)NC(=O)[C@@]23C(=O)N[C@@H](Cc4ccccc4)C2[C@H](C)[C@@]2(C)O[C@H]2C3/C=C/C/C=C\CNC1=O (some centres not stated),-1.61
17,COCCOC(=O)N1C(=O)[C@@]2(c3cc(C#Cc4ccc(OC)cc4)ccc31)[C@H](C(=O)N1CCCCCCC1)[C@H]1C(=O)O[C@H](c3ccccc3)[C@H](c3ccccc3)N1[C@@H]2c1ccccc1OCCO,-0.0111
18,CCCCN1CC=CC23O[C@@H]4C=CCOC(=O)[C@@H]4[C@H]2C(=O)N(C(CO)C(C)C)[C@@H]3C1=O (some centres not stated),-1.23

row,SMILES,z-score
1,C[C@H]1NC(=O)C([C@@H](C)OCc2ccccc2)NC(=O)[C@@]23C(=O)N[C@@H](Cc4ccccc4)C2[C@H](C)[C@@]2(C)O[C@H]2C3/C=C/C/C=C\CNC1=O (some centres not stated),-1.52
2,C=CCC(OC(C)=O)[C@@H]1[C@@H](N(Cc2cc3ccccc3o2)C(=O)c2cccc3ccccc23)c2cc(OCCCO)ccc2N1C(=O)c1ccc2ccccc2c1 (some centres not stated),-0.0143
3,NC(=O)NCC#Cc1ccc2c(c1)[C@]1(C(=O)N2)[C@H](C(=O)N2CCCCCCC2)[C@H]2C(=O)O[C@H](c3ccccc3)[C@H](c3ccccc3)N2[C@@H]1c1ccc(O)cc1,-1.13
4,[N-]=[N+]=NCc1ccccc1[C@H]1OC(c2ccc(OCCCO)cc2)=N[C@@]1(Cc1ccccc1)C(=O)N1CCOCC1,-2.31
5,CC(C)=CCN(C(=O)C#Cc1ccccc1)[C@H](CO)c1ccccc1,-4.92
6,CCCC=C(CCC)[C@@H](NC(=O)c1ccco1)c1ccc(C(=O)OC)cc1,-2.72
7,CN(C)CCCCNC(=O)[C@H]1C[C@H]2C(=O)NCC(=O)N2[C@H]1c1cccc(OCCO)c1,0.195
8,N#Cc1ccc(C(O)C2C=CC3C(=O)NC(=O)C3N2Nc2ccccn2)cc1 (configuration not stated),-0.676
9,C=CCC(OC(C)=O)[C@@H]1[C@@H](N(Cc2ccc(-c3cccc(C(F)(F)F)c3)o2)C(=O)Cc2ccc(F)cc2)c2cc(OCCCO)ccc2N1C(=O)c1ccc2ccccc2c1 (some centres not stated),-0.735
10,COCCOC(=O)N1C(=O)[C@@]2(c3cc(C#CC4(O)CCCCCC4)ccc31)[C@H](c1ccc(OCCO)cc1)N1[C@H](c3ccccc3)[C@H](c3ccccc3)OC(=O)[C@H]1[C@@H]2C(=O)N1CCCCCCC1,-1.94
11,CO[C@H]1O[C@H](CO)[C@@H](OC(=O)Nc2ccc(C(F)(F)F)cc2)[C@H](OC(=O)Nc2ccccc2-c2ccccc2)[C@@H]1OC(=O)Nc1ccccc1-c1ccccc1,-2.79
12,COCCOC(=O)N1C(=O)[C@@]2(c3cc(C#CCC(C(=O)OC)C(=O)OC)ccc31)[C@H](C(N)=O)[C@H]1C(=O)O[C@H](c3ccccc3)[C@H](c3ccccc3)N1[C@@H]2c1ccc(OCCO)cc1,-1.88
13,CCCCNC(=O)c1ccc(C#C[Si](C)(C)C)c(OC(C)=O)c1,0.93
14,COCCOC(=O)N1C(=O)[C@@]2(c3cc(C#Cc4ccc(OC)cc4)ccc31)[C@H](C(=O)Nc1nc3ccccc3s1)[C@H]1C(=O)O[C@H](c3ccccc3)[C@H](c3ccccc3)N1[C@@H]2c1ccccc1OCCO,-1.43
15,COC(=O)[C@@]1(Cc2ccc(F)cc2)[C@H]2c3cc(C(=O)N4CCCC4)n(CCO)c3C[C@H]2CN1C(=O)c1ccccc1,-1
16,CCC[C@@H]1C=C(C(=O)OCC)[C@H](c2ccccc2)N1S(=O)(=O)c1ccc(C)cc1,-1.84
17,COCCOC(=O)N1C(=O)[C@@]2(c3ccccc31)[C@H](C(N)=O)[C@H]1C(=O)O[C@H](c3ccccc3)[C@H](c3ccccc3)N1[C@@H]2c1ccc(OCCO)cc1,-1.09
